# KDM5B inhibitor = inhibitors of human KDM5B histone demethylase; Q9UGL1; KDM5B demethylase, FDH-coupled NADH fluorescence (FDH is formaldehyde dehydrogenase); Potency, µM (top dose mostly 57.7 µM), most hits filed as inhibitors; 2.6% of 220,000 active; active = well fitted inhibition curve with a large enough effect; inconclusive = small, poorly fitted or top-dose-only effect; inactive = no such curve, though single readings can be large or run the other way; note: potency is the fitted concentration of half-maximal effect; 0% is about no effect; nearly all actives have a fitted effect of over 70% in size
# Target sequence (Q9UGL1 whole entry, looked up): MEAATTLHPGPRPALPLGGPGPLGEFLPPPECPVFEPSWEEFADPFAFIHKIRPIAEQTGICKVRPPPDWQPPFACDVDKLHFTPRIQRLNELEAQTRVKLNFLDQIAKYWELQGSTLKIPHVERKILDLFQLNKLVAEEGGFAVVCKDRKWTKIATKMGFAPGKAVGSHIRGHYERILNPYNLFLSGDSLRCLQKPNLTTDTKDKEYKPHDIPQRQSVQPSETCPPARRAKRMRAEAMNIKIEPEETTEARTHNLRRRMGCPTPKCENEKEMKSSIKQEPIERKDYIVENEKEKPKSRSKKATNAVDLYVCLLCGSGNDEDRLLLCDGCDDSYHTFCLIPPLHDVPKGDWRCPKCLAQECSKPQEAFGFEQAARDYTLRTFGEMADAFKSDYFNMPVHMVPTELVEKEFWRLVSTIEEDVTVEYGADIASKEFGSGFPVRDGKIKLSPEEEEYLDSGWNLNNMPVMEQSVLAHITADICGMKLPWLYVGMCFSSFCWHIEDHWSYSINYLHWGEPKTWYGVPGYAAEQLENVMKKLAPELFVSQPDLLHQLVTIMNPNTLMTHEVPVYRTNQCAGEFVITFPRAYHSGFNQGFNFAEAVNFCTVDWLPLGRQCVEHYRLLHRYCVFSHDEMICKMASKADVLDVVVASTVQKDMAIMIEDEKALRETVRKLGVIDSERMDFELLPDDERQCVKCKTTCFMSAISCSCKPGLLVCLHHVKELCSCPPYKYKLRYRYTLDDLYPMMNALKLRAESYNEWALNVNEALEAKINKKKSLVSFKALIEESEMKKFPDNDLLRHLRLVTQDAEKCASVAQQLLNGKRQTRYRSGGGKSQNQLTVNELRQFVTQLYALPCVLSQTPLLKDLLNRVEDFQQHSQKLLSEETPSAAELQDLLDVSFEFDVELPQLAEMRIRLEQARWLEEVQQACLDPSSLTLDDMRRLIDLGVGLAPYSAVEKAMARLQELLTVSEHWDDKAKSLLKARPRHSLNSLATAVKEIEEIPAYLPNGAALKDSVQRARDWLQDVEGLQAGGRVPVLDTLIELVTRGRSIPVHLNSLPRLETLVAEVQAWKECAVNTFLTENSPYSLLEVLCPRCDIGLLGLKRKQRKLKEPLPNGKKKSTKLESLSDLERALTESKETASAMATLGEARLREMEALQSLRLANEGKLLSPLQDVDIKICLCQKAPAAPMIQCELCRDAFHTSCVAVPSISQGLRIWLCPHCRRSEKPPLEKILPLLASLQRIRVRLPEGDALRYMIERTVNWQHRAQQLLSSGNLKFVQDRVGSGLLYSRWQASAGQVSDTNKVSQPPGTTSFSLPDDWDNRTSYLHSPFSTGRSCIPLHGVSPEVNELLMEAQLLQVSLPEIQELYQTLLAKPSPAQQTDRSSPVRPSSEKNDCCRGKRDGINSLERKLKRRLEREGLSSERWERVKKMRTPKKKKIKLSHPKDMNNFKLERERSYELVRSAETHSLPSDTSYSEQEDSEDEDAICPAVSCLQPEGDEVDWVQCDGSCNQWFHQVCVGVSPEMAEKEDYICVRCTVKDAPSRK
#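 Inhibition is measured as reduced NADH fluorescence generation from FDH coupling to formaldehyde release. Truncated KDM5BΔAP at 200 nM final acts on H3K4me3 peptide (12.5 µM in substrate mix) in pH 7.5 HEPES buffer with Tween-20, 30 min, room temperature.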
# IP6K1 inh = inhibitors of human IP6K1; 0.81% of 140,000 active; AID 1645851; Q92551; activity change, % (series mostly up to about 58 µM); IP6K1 kinase, ADP-Glo luminescence, 2 h; hits give low values; in the data active = activity change below about -25%; note: % is set by controls: 0 for no effect and ±100 for the full control effect
#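 ADP-Glo luminescence measures ADP made by human IP6K1 during a 2 h RT reaction with ATP/IP6 (mix at 1.3 mM/130 uM); top library doses 57.5 and 19.1 uM final.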
# Numbers without * were called inactive; i = inactive; ? = inconclusive; . = no result given. Only some compounds are listed: those with a hit (about 2.7% of all), similar ones and a draw of the others.
SMILES,KDM5B inhibitor,IP6K1 inh
COc1ccc(CNC(=O)C2CCCN2Cc2cccc(-c3ccc(C)c(Cl)c3)c2)cc1 (stereo unspecified),.,15.5
COc1ccc(S(=O)(=O)N2C[C@@H]3C[C@H](C2)c2ccc(NS(=O)(=O)c4cccc(F)c4)c(=O)n2C3)cc1,i,-9.2
O=C(c1ccc2c(c1)OCO2)N1CCN(c2nnc3ccccn23)CC1,25.1µM*,13.3
Cc1nc(C)c(C(=O)N2CCC(N3CC4CC(C3)[C@H]3CCCC(=O)N3C4)CC2)s1 (stereo partly specified),15.8µM*,9.0
O=C(Cn1ccn2nc(-c3ccc(F)cc3)c(CO)c2c1=O)Nc1ccccc1Cl,28.2µM*,2.6
CN(C)C[C@@H]1CN(Cc2cccnc2)C[C@H]1NC(=O)c1cc2ccccc2[nH]1,28.2µM*,3.7
COc1ccc(-c2cn(C)c(=O)n3cc(CN4CC[S+](=O)([O-])CC4)nc23)cc1OC,35.5µM*,-12.6
Cc1cc(S(=O)(=O)c2cc3cc(F)ccc3oc2=O)ccc1F,i,.
NC(=O)C(OC(=O)C12CC3CC(CC(C3)C1)C2)c1ccccc1 (stereo unspecified),i,.
Cc1ccc(C)c([S+](=O)([O-])c2nnn3c2nc(NCc2ccncc2)c2ccccc23)c1,89.1µM*,2.6
CNC(=O)c1cccc(NC(=O)c2ccc(N(C)C)cc2)c1,i,.
COc1cc(/C=C(/C#N)C(=O)NC2CC2)ccc1O,i,.
Cc1ccc(Nc2ccnc(N3CCCC(C(=O)NCc4ccc5c(c4)OCO5)C3)n2)cc1 (stereo unspecified),.,-9.7
O=C(c1ccncc1)N1CCN(c2ccnc3ccnn23)CC1,.,3.3
O=C1NCCCC[C@@H]1Nc1ccc(-c2nc(COc3ccccc3)no2)cn1,28.2µM*,2.5
Cc1cc(-c2nccc3c(=O)cc(N4CCOCC4)oc23)ccn1,?,-3.5
COc1ccc(NC(=O)c2ccc(-c3nnc4ccc(NC(=O)C5CCC5)cn34)cc2)cc1,?,-0.9
COc1cc(F)ccc1-c1ccnc2nc(C3CCCCC3)nn12,28.2µM*,-1.4
Cn1cnc2cc(-c3ccc(F)cc3)cc(C(=O)NCc3cccnc3)c21,31.6µM*,-6.5
CN(C)c1ccc(-c2nnc([C@H]3CCN(Cc4ccccc4)C3)o2)cc1,?,27.2
CC(=O)Oc1c(-c2ccc(NC(=O)C(C)C)cc2)c(-c2ccc(F)cc2)nn1-c1ccc(F)cc1,?,2.1
COc1cccc(NC(=O)Cc2cnc(-n3cccc3)s2)c1,i,.
O[C@@H]1CCN(c2nccc(C3(c4ccccc4Cl)CCNCC3)n2)C1,28.2µM*,16.3
O=C1NCCCc2[nH]c(-c3cnn(-c4cccc(F)c4)c3)nc21,28.2µM*,-3.4
C#CCNC(=O)c1nc(-c2c(C)cccc2C)c2ccccn12,39.8µM*,5.3
SMILES,KDM5B inhibitor,IP6K1 inh
O=C(O)COCC(=O)N[C@H]1CCN2C(=O)c3cc(-c4cccs4)ccc3NC(=O)[C@H]12,?,-4.5
CN(CC(=O)N1CCCC(CCc2ccc(F)cc2)C1)C1CCNCC1 (stereo unspecified),i,12.9
Cc1ccc(NC(=O)N2CCc3c(c4ccccc4n3C)C2)cc1,22.4µM*,4.6
O=C(c1ccc(-c2cccs2)cc1)N1CCC(C(=O)N2CCCC2)CC1,.,-18.6
O=C(NCc1nnc2cc(-c3nc(C4CC4)no3)ccn12)c1ccccc1,i,12.0
CCNc1ncnc2sc3c(c12)CCN(C(=O)NCCOC)C3,28.2µM*,11.6
COCCNC(=O)C1(C)CCCc2cnc(Nc3ccccc3)nc21 (stereo unspecified),i,16.5
O=C(C1CCN(c2nc3ncccc3o2)CC1)N1CCN(c2ncccn2)CC1,.,7.8
COc1cc(-c2onc(C)c2C(=O)NC2Cc3ccccc3C2)cc(OC)c1OC,31.6µM*,15.9
CCCc1cc(C(=O)N2CCCC3(CCC(=O)N(CCOC)C3)C2)cs1 (stereo unspecified),i,-1.0
